Drawing on PubChem BioAssay AID624484 (NMMLSC, 2012), this text covers outcome for one compound.

The test in a line: empty-vector K562 compound effect – cell-based, flow cytometry, cherry pick set 2, counter-screen for ABCB6 inhibitor project, dose response (AID 624484). Particulars: K562 empty-vector cells, 1 h; series mostly up to 100 µM.

Some of the results follow. Active and inactive are the calls of the source.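 The calls were made as follows: active = compounds whose half-maximal effective concentration is below 100 µM; inactive = the rest.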

In the case of `Cc1ccc(CS(=O)(=O)c2ncc(Cl)c(C(=O)Nc3nnc(C)s3)n2)cc1`, the call was inactive.
